The record followed here is publication PMC12670160, “A drug-repurposing screen of FDA- and EMA-approved drugs identifies two NF-κB inhibitors active against eumycetoma” (Journal of Antimicrobial Chemotherapy, 2025).

The test has as its system M. mycetomatis strain mm55. Particulars: primary screen, metabolic activity vs growth control, 96 h, 2 µM, inhibitor.

Structures are written as SMILES. Where a name gives a salt, the structure may show the parent alone. Read-outs that look alike come from different tables or passages of the source. The campaign covered roughly 5,300 compounds. About 130 (2.5%) showed an effect of 50% or more. Only a selection was taken, and strong results are over-represented in it overall. Numbered stars: 1 amine (or outer) side, 2 acyl side, 3 side chain; on linkers, the order of the positions; unused ones are H or OH. Bridge positions count the residues as written; N and C are the ends. Square brackets hold non-standard residues; d marks the D form. Side chains are listed from the residue outwards. Peptide text beside a SMILES is read from it. I, II: the chains in the order shown. * marks the point of attachment. Actinocin(9to1) = Cc1c2oc3c(C)ccc(C(=O)[*:1])c3nc-2c(C(=O)[*:2])c(N)c1=O; X1 = CCC(C)C(N)C1=NC(C(=O)*)CS1; NMeV = CN[C@H](C(=O)O)C(C)C; Orn = NCCC[CH](N)C(=O)O; Sar = CNCC(=O)O

`CC(C)[C@@H]1CC[C@@H](C)C[C@H]1O` [ONC0003141, levomenthol]: the “% viability” value came to 69.71%. For `CN1C(C(=O)Nc2ccccn2)C(=O)c2sccc2S1(=O)=O` (stereo not shown) [ONC0002886, tenoxicam], the “% viability” value is 126.3%. Regarding `CC1(C)OC2(C)C(O)CC1CC2O` (stereo not shown) [ONC0003817, epomediol], the “% viability” value is recorded as 42.26%. Regarding `O=C1c2ccccc2NC2=CCCCCN12` [ONC0003231, 78910tetrahydroazepino21bquinazolin126hone], the “% viability” value turned out to be 99.72%. Regarding `O=C1C2CC=CCC2C(=O)N1SC(Cl)(Cl)Cl` (stereo not drawn) [ONC0003351, captan], the “% viability” value worked out at 76.61%. Regarding `COc1ccc(CCCOC(Cn2ccnc2)c2ccc(OC)cc2)cc1` (stereo not drawn) [ONC0000065, skf96365], the “% viability” value is listed as 143.6%. Still for that read-out and setting: the value for `C=C1C(=O)O[C@@H]2[C@H]3O[C@]3(C)CC/C=C(\C)CC[C@@H]12` [ONC0002950, parthenolidealternatestereo] was 150.2%; that for `C[C@H]1CC2C([C@@H](O)C[C@@]3(C)C2CC[C@]3(O)C(=O)COC(=O)CCC(=O)O)[C@@]2(C)C=CC(=O)C=C12` (stereo partly shown) [ONC0003156, methylprednisolone sodium succinate] was 82.41%. Consider `CC[C@H](C)[C@H](NC(=O)[C@H](Cc1ccc(O)cc1)NC(=O)[C@@H](NC(=O)[C@H](CCCNC(=N)N)NC(=O)[C@@H](N)CC(=O)O)C(C)C)C(=O)N[C@@H](Cc1cnc[nH]1)C(=O)N1CCC[C@H]1C(=O)N[C@@H](Cc1ccccc1)C(=O)O` [ONC0002134, angiotensin ii human], for which the “% viability” value came to 79.83%. For the compound `C=CCOC(Cn1ccnc1)c1ccc(Cl)cc1Cl` (stereo not drawn) [ONC0005416, enilconazole sulfate], the “% viability” value is given as 2.508%. For the compound `C=C[C@@]1(C)CC(=O)[C@]2(O)[C@@]3(C)[C@@H](O)CCC(C)(C)[C@@H]3[C@H](OC(=O)CCN(C)C)[C@H](OC(C)=O)[C@@]2(C)O1` [ONC0002915, colforsindaproate], the “% viability” value is 95.97%. Regarding `Cc1ccc(-c2ncccn2)c(C(=O)N2C[C@H](COc3ccc(F)cn3)CC[C@H]2C)c1` [ONC0005570, filorexant], the “% viability” value came to 73.84%. On to `Clc1ccc(C(Cn2ccnc2)OCc2c(Cl)cccc2Cl)c(Cl)c1` (stereo not drawn) [Isoconazole nitrate (Travogen), Isoconazole nitrate], for which the “% viability” value worked out at 2.362%. In the case of `CSc1ccc([C@H]2CN3CCC[C@H]3c3ccccc32)cc1` [ONC0000925, mcn5652], the “% viability” value is given as 74.54%. Still for that read-out and setting: then `Cc1nnc(C(C)C)n1[C@@H]1C[C@H]2CC[C@@H](C1)N2CC[C@H](NC(=O)C1CCC(F)(F)CC1)c1ccccc1` [ONC0004641, maraviroc], with 78.39%; and `Oc1cccc(Nc2ccc(Nc3cccc(O)c3)nn2)c1` [ONC0002962, 363hydroxyphenylaminopyridazin3ylaminophenol], with 67.52%; and `CNCCN(C)Cc1c[nH]nc1-c1ccc(O[C@H]2C[C@H](OCCC3CCOCC3)C2)cc1.Cl` [ONC0000962, epz020411 hydrochloride], with 79.33%. On the same count and under the same terms, then `CO[C@H]1CC[C@H](N2C(=O)CNc3ncc(-c4ccc(C(C)(C)O)nc4)nc32)CC1` [ONC0001106, cc223], with 54.41%. Consider `CCC(C)C(N)C1=NC(C(=O)NC(CC(C)C)C(=O)NC(CCC(=O)O)C(=O)NC(C(=O)NCCCCC2NC(=O)C(CC(N)=O)NC(=O)C(CC(=O)O)NC(=O)C(Cc3c[nH]cn3)NC(=O)C(Cc3ccccc3)NC(=O)C(C(C)CC)NC(=O)C(CCCN)NC2=O)C(C)CC)CS1` (stereo not drawn) [ONC0003188, bacitracin] (cyclo(DNK([Ile-Glu-Leu-X1])[Orn]IFH); configuration not given here), for which the “% viability” value was 113.7%. Regarding `C1=C/COCc2cc(ccc2OCCN2CCCC2)Nc2nccc(n2)-c2cccc(c2)COC/1` [ONC0004380, pacritinib sb1518], the “% viability” value is given as 107.6%. `Clc1ccccc1C(c1ccccc1)(c1ccccc1)n1ccnc1` [Clotrimazole]: the “% viability” value came out at 2.944%. Regarding `CNCC(O)c1ccc(O)cc1` (stereo not shown) [ONC0005413, oxedrine], the “% viability” value stood at 69.09%. With `Cc1c2oc3c(C)ccc(C(=O)N[C@@H]4C(=O)N[C@H](C(C)C)C(=O)N5CCC[C@H]5C(=O)N(C)CC(=O)N(C)[C@@H](C(C)C)C(=O)O[C@@H]4C)c3nc-2c(C(=O)N[C@@H]2C(=O)N[C@H](C(C)C)C(=O)N3CCC[C@H]3C(=O)N(C)CC(=O)N(C)[C@@H](C(C)C)C(=O)O[C@@H]2C)c(N)c1=O` [ONC0002258, actinomycin d] (I: T[dV]P[Sar][NMeV] / II: T[dV]P[Sar][NMeV]; ester I:1-I:C, II:1-II:C; linker I:N-II:N via Actinocin(9to1)), the “% viability” value (Madurella mycetomatis metabolic activity at 2µM (%)) was found to be 100.3%. Regarding `CN/C(=N/CCSCc1nc[nH]c1C)NC#N` [ONC0000657, cimetidine], the “% viability” value is 137.7%. On to `C[C@@H]1[C@H](O)[C@@H](C)/C=C/C=C/CC/C=C/C=C/C=C/C=C/[C@H](O[C@@H]2O[C@H](C)[C@@H](O)[C@H](N)[C@@H]2O)C[C@@H]2O[C@](O)(C[C@@H](O)[C@H](O)CC[C@@H](O)C[C@@H](O)C[C@@H](O)CC(=O)O[C@H]1C)C[C@H](O)[C@H]2C(=O)O` [ONC0002036, nystatin], for which the “% viability” value is recorded as 93.36%. Still for that read-out and setting: the value for `CC(=O)NC1=NN(C(C)=O)C(C)(c2ccccc2)S1` (stereo not drawn) [ONC0002658, k858] was 49.67%; that for `CN(C)c1ccc2c(c1)Sc1cc(N(C)C)ccc1N2.CS(=O)(=O)O` [ONC0001830, leucomethylene blue mesylate] was 74.38%. As to `Cc1cnc(NC(=O)c2cc(Oc3cnc(C(=O)N(C)C)nc3)c3cc(C)oc3c2)cn1` [ONC0005563, pf04937319], the “% viability” value was found to be 103.7%. Regarding `C[C@@H]1NC(C)(C)CO[C@@]1(O)c1cccc(Cl)c1` [ONC0001157, radafaxine hydrochloride], the “% viability” value came out at 85.48%.

As for `C[C@@H](O)[C@H]1C(=O)N2C(C(=O)[O-])=C([C@H]3CCCO3)S[C@H]12.C[C@@H](O)[C@H]1C(=O)N2C(C(=O)[O-])=C([C@H]3CCCO3)S[C@H]12.O.O.O.O.O.[Na+].[Na+]` [ONC0000335, faropenem sodium hemipentahydrate], the “% viability” value was determined as 95.52%. Still for that read-out and setting: then `C[C@@H]1CCCN1CCc1cc2cc(-c3ccc(C#N)cc3)ccc2o1` [ONC0003444, abt 239 tartrate], with 49.56%.
